A selection: hits, their analogues and other compounds. The true share with any hit is near 4.1%.
TROY NFkB inh = inhibitors of TROY-driven NF-kB signaling, primary screen, Q293 LMP1-TROYcd cells, NF-kB luciferase, uHTS. Q293 LMP1-TROYcd NF-kB luciferase reporter, 4 h. inhibition, % at 10 µM. 360,000 tested, 0.98% active. AID 1347056, 2019;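 active means compounds whose plate-normalised and pattern-corrected inhibition of the luciferase reporter signal at the single screening dose is 50% or more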
LMP1 NFkB inh = EBV LMP1-driven NF-kappaB luciferase reporter inhibitors, primary screen, cell-based, luminescence, single point; LMP1-induced NF-kappaB luciferase reporter cells; inhibition, % at 12.5 µM; 350,000 tested, 0.69% active; in the data active means inhibition above about 41%
MITF TRPM1 inh = inhibitors of MITF-dependent TRPM1 promoter reporter, primary screen, cell-based, SK-MEL-5, single point, luciferase; SK-MEL-5 TRPM1 promoter luciferase, 24 h; inhibition, % at 12.5 µM; 330,000 tested, 0.83% active; AID 488899, 2010;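 active means mean inhibition across replicates of 60% or more, whatever share of single replicates reaches that level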
Peg3 prom inh = Peg3 promoter-driven luciferase inhibitors, primary screen, cell-based, HeLa, luciferase luminescence; HeLa PEG-Prom luciferase reporter, overnight; inhibition, % at 20 µM; 360,000 tested, 1.7% active;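 active means inhibition of at least 50% at 20 µM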
TWEAK Fn14 block = inhibitors of TWEAK-Fn14 signaling, primary screen, luciferase reporter cells, uHTS; TWEAK-stimulated Fn14 reporter cells, luciferase luminescence, 8 h; 360,000 tested, 2% active; inhibition, % at 10 µM; in the data active means inhibition above about 50%
Shn3 inh set2 = reduction of Shn3 3'UTR firefly luciferase signal, primary screen, Schnurri-3 inhibitor project, cell-based, Clone20 osteoblasts, set 2 | inhibition, % at 12.5 µM | AID 588674, 2011 | Clone20 osteoblast Shn3 3'UTR firefly luciferase, 24 h | 360,000 tested, 0.52% active;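 active means mean inhibition of at least 75% with every replicate also reaching 75%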
A number is an active result; . = inactive; / = no result given.

SMILES	TROY NFkB inh	LMP1 NFkB inh	MITF TRPM1 inh	Peg3 prom inh	TWEAK Fn14 block	Shn3 inh set2
Cc1ccc2c(c1)C1(OCCCO1)C(=O)N2CC#N	.	.	.	.	.	.
COc1ccc2c(c1)-c1nc(/N=C/c3c(O)ccc4ccccc34)sc1CC2	.	.	.	.	.	.
COCCn1c(C)cc(C2=NNC(=Nc3ccccc3F)SC2)c1C	89	64	67	.	105	.
CC1=C(C(=O)N(C)C)CC(CC(=O)NCCc2ccccn2)C(=O)N1CCCN1CCCC1=O (stereo unspecified)	.	.	/	.	.	.
Cc1cc(C)c2c(NC(=S)NC(=O)c3ccccc3)nn(C)c2n1	.	.	.	.	.	.
COc1ccc(-c2csc(-c3ccccc3)n2)c(OC)c1	.	.	.	.	56	.
C/C(=N\Nc1cc(N2CCOCC2)ncn1)c1cccc([N+](=O)[O-])c1	.	.	.	102.4	.	.
Cc1ccnc(NC(=O)c2cccc(NC(=O)c3ccc(Cl)cc3)c2)c1	.	.	.	.	.	.
CCOC(=O)C1C(=O)C=C(c2ccc(C)cc2)CC1c1ccco1 (stereo unspecified)	.	48	.	.	.	.
Cc1cccc(/C=C2/Sc3ccc(C(=O)NCCCN4CCOCC4)cc3NC2=O)c1	.	.	.	65.2	.	.
CCc1nnc(NC(=O)CC(=O)Nc2ccccc2C(=O)O)s1	.	.	.	.	.	.
CC(O)(c1ccc(F)c(F)c1)c1nc(-c2ccc(Cl)cc2)cs1 (stereo unspecified)	.	/	/	76	.	.
Cc1ccc(-c2nnc(NCc3nc4ccccc4[nH]3)c3ccccc23)cc1S(=O)(=O)N1CCOCC1	.	.	.	65	66	.
O=c1cc(-c2ccc(O)c(O)c2)oc2cc(O)cc(O)c12	.	.	.	.	63.9	.
COc1ccc(OCCCC(=O)OCC(=O)N2CCN(S(=O)(=O)c3ccc(C)cc3C)CC2)cc1	.	.	.	.	.	.
COC(=O)c1[nH]c2ccccc2c1Sc1ccccc1	.	.	.	.	.	.
Cn1c(=O)c2c(SCc3ccccc3)nc(C3CC3)nc2n(C)c1=O	.	.	.	.	.	.
O=C(O)CCN1C(=O)C(=C2CCCCCC2)SC1=S	.	.	.	.	.	.
C=CCNc1ncnc2c1ncn2C1OC(CO)C(O)C1O (stereo unspecified)	.	.	.	.	.	.
CCOc1ccc(N(CC(=O)NC2CC2)S(=O)(=O)c2ccc(C)cc2)cc1	.	.	.	.	.	.
Cc1ccc(C(C[N+](=O)[O-])c2c(-c3ccccc3O)[nH][nH]c2=O)cc1 (stereo unspecified)	.	.	.	96	.	.
O=C(Nc1ccc(S(=O)(=O)N2CCCC2)cc1)c1ccc([N+](=O)[O-])o1	.	.	/	97	.	91
CCCCNC(C(=O)Nc1ccc([N+](=O)[O-])cc1Br)c1ccccc1 (stereo unspecified)	.	.	.	.	.	.
CCOC(=O)c1ccc(-c2ccc(N3C(c4ccsc4)=Cc4ccc(F)cc4C3c3c[nH]c4ccc(C#N)cc34)cc2)cc1F (stereo unspecified)	.	/	/	/	53	/
CCCCCCCCCn1ccc(=N)cc1	54	.	65	.	.	.
SMILES	TROY NFkB inh	LMP1 NFkB inh	MITF TRPM1 inh	Peg3 prom inh	TWEAK Fn14 block	Shn3 inh set2
O=C(c1cc(-c2ccc(Cl)c(Cl)c2)on1)N1CCCCCC1	.	.	.	.	.	.
O=C(c1cccs1)c1no[n+]([O-])c1C(=O)c1cccs1	.	.	67	93	.	.
COc1ccc2c(Cl)c(C(=O)N/N=C/c3ccc4c(c3)OCO4)sc2c1	.	.	.	51	.	.
CCN(CC)c1ccc(/C=C2\SC(=O)N(C(C)C)C2=O)o1	.	/	/	89	.	97
COCC1CCCCN1C(=O)c1cc(COc2ccc3ncccc3c2)on1 (stereo unspecified)	.	.	.	.	.	89
COc1ccccc1C(=O)NCCN1CCN(c2ccccc2)CC1	.	.	.	.	.	.
CCN(C(=O)c1cccc(NC(=O)c2ccccc2)c1)C1CCCCC1	.	51	.	.	.	.
c1ccc(-c2cn3ccccc3n2)cc1	.	.	.	.	.	.
Cc1ccc(Cl)cc1-n1ncc2c(NNC(=O)c3ccco3)ncnc21	.	.	.	.	63	.
C=CCNc1nnc(SC2CC(=O)N(c3ccc(OCCC)cc3)C2=O)s1 (stereo unspecified)	.	.	.	104	.	.
O=C(NCc1cccnc1)c1cc(Sc2cccc(Cl)c2)nc2ccccc12	.	.	.	.	.	.
CN(CC(=O)Nc1ccccc1F)S(=O)(=O)c1ccc2c(c1)n(C)c(=O)c(=O)n2C	.	.	.	.	.	.
CCn1c(/C=C/Nc2ccccc2)[n+](CC)c2ccc(Cl)cc21	.	.	.	.	.	.
COc1ccc(/C=N/Nc2nc3ccccc3[nH]2)c(OC)c1OC	73	.	.	.	78	.
Cc1ccc(NC(=O)CS(=O)CC(=O)Nc2ccccc2-c2ccc(C)o2)cc1 (stereo unspecified)	.	.	.	.	.	.
Cc1c(C(=O)Nc2ccc3c(c2)OCCO3)sc2nc(-c3ccccc3)cn12	67	.	.	.	85	.
CCSc1nc2ccccc2n1C(=O)/C=C/c1ccc(OC)c(OC)c1	.	82	76	103	100	96
Cc1ccc(NC(=S)N(CCCN2CCCC2)Cc2cccn2Cc2ccc(Cl)cc2)cc1Cl	.	.	.	98	.	.
Cc1cccc(C)c1NC(=O)Cn1nnc(-c2ccc(CN3CCC(C)CC3)cc2)n1	.	.	.	.	.	.
C[C@@H]1CN([C@H](C)CO)C(=O)c2cccc(NC(=O)NC3CCCCC3)c2O[C@@H]1CN(C)C(=O)Nc1ccc(C(F)(F)F)cc1	.	.	.	88	.	.
Cc1noc(C)c1-c1csc(N2CCC(C(N)=O)CC2)n1	.	.	.	.	.	.
